# Test results from ChEMBL document CHEMBL3988442, “University of Dundee, Small-Polar-MMV Screening Library” (2021).
# For some of these results: Measured potencies and affinities stand elsewhere.
# Experiments:
# Design in all cases: scale not given: direction of the effect not stated beside the values
# [1] = molecular target: Protein translocase subunit SecA (Escherichia coli (strain K12)) (UniProt P10408); assay: Assay to Identify E. coli SecA ATPase Inhibitors; format: functional; settings: 30 µM
# Chain of Protein translocase subunit SecA (Escherichia coli (strain K12)) (P10408 whole entry): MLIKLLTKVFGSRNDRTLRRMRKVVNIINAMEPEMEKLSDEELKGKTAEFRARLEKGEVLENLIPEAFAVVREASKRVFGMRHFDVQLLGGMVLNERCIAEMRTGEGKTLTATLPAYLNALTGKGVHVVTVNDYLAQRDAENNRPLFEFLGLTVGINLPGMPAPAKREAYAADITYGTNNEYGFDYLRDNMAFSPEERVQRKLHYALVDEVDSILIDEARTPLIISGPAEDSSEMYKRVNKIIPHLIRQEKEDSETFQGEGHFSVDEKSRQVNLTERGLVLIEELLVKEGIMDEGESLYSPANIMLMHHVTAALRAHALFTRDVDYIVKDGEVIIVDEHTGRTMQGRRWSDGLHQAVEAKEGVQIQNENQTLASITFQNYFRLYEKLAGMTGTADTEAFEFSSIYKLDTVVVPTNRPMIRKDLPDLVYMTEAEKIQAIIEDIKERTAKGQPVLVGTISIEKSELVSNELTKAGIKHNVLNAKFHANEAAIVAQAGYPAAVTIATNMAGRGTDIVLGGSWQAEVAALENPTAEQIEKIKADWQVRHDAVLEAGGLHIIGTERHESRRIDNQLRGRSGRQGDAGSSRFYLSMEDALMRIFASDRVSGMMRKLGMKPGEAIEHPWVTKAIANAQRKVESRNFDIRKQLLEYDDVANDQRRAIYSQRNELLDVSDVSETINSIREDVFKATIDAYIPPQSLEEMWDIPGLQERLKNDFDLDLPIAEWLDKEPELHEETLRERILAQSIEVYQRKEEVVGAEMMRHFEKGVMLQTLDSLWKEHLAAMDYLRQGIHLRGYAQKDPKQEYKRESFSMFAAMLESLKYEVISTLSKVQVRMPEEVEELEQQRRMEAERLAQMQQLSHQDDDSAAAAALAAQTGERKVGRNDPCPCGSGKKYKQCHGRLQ
# [2] = molecular target: T1, Ubiquitin-activating enzyme e1, putative (Leishmania donovani (strain BPK282A1)) (UniProt E9BSI1); assay: Leishmania donovani Ubiquitin Activating Enzyme (LdE1); format: functional; settings: 30 µM
# T1 sequence (whole entry): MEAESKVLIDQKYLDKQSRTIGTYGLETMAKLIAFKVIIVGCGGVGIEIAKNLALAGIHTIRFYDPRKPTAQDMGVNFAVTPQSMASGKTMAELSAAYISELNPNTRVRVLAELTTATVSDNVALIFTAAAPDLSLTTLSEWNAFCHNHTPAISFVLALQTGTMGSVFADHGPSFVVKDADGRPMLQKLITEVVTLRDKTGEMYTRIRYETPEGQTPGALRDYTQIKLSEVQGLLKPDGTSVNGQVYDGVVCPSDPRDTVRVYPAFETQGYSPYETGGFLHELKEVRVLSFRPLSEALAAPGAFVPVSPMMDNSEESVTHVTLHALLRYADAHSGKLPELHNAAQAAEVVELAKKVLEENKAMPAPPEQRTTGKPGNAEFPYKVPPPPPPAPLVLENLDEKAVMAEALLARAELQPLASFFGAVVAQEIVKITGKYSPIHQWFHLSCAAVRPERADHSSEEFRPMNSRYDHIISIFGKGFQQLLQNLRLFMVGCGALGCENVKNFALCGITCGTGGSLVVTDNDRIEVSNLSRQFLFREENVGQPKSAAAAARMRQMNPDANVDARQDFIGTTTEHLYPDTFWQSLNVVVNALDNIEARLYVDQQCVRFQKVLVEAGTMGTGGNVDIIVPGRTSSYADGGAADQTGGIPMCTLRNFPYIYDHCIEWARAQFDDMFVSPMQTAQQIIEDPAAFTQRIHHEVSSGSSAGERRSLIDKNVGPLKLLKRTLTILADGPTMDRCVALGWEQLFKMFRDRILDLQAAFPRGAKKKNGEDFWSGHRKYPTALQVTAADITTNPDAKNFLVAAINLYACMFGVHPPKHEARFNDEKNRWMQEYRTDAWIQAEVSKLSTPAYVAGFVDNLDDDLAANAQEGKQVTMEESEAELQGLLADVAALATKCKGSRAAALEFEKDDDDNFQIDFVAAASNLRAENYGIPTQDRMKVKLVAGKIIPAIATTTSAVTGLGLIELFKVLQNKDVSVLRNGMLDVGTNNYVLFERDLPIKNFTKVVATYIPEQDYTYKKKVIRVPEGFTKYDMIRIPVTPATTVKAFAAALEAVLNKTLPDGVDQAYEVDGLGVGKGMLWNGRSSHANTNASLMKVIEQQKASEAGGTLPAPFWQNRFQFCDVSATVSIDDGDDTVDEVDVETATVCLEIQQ
# [3] = molecular target: AMP-activated protein kinase, AMPK (Homo sapiens) (UniProt P54646+O43741+P54619+Q9UGJ0+Q9Y478+Q13131+Q9UGI9); assay: AMP-dependent Kinase enzyme assay. An in vitro enzyme assay that detects ADP turnover that is directly proportional to AMPK activity. This uses naive AMPK that is activated during the assay with MK-8722; format: functional; settings: 30 µM
# [4] = molecular target: Sialic acid-binding Ig-like lectin 9 (Homo sapiens) (UniProt Q9Y336); assay: Hs-Siglec9 ALPHAscreen SOP 20170721; settings: 10 µM
# Chain of Sialic acid-binding Ig-like lectin 9 (Homo sapiens) (Q9Y336 whole entry): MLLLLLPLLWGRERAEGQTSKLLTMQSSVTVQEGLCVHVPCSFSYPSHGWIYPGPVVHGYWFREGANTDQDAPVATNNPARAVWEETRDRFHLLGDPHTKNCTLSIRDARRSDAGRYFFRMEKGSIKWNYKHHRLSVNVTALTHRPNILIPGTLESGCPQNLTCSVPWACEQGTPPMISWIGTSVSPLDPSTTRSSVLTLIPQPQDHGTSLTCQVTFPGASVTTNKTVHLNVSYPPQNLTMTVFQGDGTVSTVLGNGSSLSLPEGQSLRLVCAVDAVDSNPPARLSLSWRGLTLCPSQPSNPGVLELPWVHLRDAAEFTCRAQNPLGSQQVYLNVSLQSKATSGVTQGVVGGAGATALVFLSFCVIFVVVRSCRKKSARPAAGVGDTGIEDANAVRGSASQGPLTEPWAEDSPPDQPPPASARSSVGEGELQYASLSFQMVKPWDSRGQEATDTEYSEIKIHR
# Trypanosoma cruzi = assay: Trypanosoma cruzi phosphomannomutase and mannose-1-phosphate guanylyltransferase assay; format: functional; settings: 10 µM
# [5] = molecular target: T2, Arginase-2, mitochondrial (Homo sapiens) (UniProt P78540); assay: in vitro enzyme assay to detect the production of urea directly proportional to the activity of Arginase II; format: functional; settings: 33.3 µM; note: in the data most compounds retested in dose-response had high values
# T2 sequence (whole entry): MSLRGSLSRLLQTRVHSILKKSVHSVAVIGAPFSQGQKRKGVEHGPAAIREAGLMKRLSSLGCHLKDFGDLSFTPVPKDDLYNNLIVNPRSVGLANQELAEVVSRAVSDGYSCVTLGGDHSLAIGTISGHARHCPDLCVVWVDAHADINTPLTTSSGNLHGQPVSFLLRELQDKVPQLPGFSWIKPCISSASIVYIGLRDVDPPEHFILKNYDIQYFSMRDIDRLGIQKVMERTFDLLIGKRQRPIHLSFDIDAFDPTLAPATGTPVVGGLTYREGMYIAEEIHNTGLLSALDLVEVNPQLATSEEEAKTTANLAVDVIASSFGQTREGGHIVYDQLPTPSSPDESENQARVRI
# [6] = molecular target: T3, Proteasome subunit beta (Trypanosoma cruzi) (UniProt O96673); assay: Trypanosoma cruzi proteasome chymotrypsin-like activity (TcProtChymo) assay.; note: in the data most compounds retested in dose-response had high values; format: functional; settings: 9.37 µM
# T3 sequence (whole entry): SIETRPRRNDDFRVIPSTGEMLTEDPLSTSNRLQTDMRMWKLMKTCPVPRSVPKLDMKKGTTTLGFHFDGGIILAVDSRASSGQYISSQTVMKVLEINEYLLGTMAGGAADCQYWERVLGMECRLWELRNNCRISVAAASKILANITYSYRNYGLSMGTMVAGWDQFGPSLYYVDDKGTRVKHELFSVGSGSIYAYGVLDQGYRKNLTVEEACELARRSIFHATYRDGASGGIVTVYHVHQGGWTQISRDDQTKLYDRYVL
# Homo sapiens = species: Homo sapiens; assay: To identify inhibition of the IFN signalling (Jak-Stat) pathway via expression of an eGFP reporter gene under the control of an IFN-stimulated response element (ISRE) containing MxA promoter.; format: functional; settings: 30 µM
# [7] = molecular target: T4, Tyrosyl-tRNA synthetase, putative (Trypanosoma cruzi (strain CL Brener)) (UniProt Q4DSP6); assay: Trypanosoma cruzi tyrosyl tRNA synthetase (TcYRS) _High Tyrosine SOP; format: functional; settings: 30 µM; note: in the data most compounds retested in dose-response had high values
# T4 sequence (whole entry): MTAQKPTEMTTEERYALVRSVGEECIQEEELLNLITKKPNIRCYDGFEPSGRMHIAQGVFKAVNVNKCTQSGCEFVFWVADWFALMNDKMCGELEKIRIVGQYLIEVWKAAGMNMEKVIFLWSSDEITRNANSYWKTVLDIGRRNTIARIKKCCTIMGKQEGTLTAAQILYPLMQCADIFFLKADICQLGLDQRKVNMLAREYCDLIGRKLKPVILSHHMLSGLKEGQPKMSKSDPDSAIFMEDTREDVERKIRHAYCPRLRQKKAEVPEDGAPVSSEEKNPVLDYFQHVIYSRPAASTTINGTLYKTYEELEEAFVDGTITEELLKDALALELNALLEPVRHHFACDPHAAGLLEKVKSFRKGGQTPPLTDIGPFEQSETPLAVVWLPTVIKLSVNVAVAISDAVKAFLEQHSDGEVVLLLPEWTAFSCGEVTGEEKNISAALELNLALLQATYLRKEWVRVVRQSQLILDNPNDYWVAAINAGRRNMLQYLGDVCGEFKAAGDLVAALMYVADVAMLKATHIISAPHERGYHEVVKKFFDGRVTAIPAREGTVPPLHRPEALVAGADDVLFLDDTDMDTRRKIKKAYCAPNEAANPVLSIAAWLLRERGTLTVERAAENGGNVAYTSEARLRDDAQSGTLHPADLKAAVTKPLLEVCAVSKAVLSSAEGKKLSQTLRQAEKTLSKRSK
# [8] = molecular target: T4, Tyrosyl-tRNA synthetase, putative (Trypanosoma cruzi (strain CL Brener)); assay: Trypanosoma cruzi tyrosyl tRNA synthetase (TcYRS) SOP; format: functional; settings: 30 µM
# [9] = molecular target: Chromo domain-containing protein 1 (Saccharomyces cerevisiae (strain ATCC 204508 / S288c) (Baker's yeast)) (UniProt P32657); assay: ScCHD-1 Enzyme Inhibition Assay; format: functional; settings: 30 µM; note: in the data most compounds retested in dose-response had high values
# Chain of Chromo domain-containing protein 1 (Saccharomyces cerevisiae (strain ATCC 204508 / S288c) (Baker's yeast)) (P32657 whole entry, the tested form may be a part): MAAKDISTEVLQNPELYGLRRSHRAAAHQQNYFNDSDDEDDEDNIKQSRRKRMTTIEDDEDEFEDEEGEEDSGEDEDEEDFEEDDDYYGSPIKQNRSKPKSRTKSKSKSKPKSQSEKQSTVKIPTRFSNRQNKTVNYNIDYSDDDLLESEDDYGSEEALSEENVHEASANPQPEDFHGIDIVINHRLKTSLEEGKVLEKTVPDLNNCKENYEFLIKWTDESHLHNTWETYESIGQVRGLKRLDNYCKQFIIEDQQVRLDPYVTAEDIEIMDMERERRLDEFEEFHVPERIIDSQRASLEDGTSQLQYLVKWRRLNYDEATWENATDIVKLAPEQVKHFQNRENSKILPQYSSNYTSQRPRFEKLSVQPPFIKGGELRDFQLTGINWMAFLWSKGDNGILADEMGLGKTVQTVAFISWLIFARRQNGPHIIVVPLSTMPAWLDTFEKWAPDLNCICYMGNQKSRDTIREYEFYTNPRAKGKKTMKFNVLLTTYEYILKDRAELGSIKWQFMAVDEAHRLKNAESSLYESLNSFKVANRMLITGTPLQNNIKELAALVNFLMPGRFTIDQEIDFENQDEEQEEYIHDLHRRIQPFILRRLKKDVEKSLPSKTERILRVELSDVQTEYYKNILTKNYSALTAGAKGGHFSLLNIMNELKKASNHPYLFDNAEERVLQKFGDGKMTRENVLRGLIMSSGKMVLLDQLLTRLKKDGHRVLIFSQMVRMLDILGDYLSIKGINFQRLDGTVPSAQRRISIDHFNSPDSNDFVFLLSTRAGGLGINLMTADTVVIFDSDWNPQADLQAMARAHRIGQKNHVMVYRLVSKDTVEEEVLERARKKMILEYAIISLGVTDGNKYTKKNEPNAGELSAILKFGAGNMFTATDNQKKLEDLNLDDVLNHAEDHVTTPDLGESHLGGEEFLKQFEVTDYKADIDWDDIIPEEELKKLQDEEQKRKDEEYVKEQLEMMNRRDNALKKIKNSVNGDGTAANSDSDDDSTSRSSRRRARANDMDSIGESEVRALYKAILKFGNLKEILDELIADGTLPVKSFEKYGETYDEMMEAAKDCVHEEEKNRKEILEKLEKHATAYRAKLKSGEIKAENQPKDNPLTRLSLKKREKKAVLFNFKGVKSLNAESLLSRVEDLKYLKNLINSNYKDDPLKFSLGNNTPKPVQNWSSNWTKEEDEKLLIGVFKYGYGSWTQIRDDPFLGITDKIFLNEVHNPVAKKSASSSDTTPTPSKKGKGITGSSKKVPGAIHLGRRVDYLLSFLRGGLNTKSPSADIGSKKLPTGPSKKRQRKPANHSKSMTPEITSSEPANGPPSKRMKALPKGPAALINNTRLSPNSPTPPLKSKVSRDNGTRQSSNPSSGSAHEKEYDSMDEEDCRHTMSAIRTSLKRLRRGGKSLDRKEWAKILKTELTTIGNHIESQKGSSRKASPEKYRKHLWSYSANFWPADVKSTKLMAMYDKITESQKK
Structure (SMILES),Percent Effect [1],Percent Effect [2],Percent Effect [3],Percent Effect [4],Percent Effect (Trypanosoma cruzi),Percent Effect [5],Percent Effect [6],Percent Effect (Homo sapiens),Percent Effect [7],Percent Effect [8],Percent Effect [9]
CCOCC1CN(Cc2ccoc2)Cc2nn(CC3CC3)cc21 (stereo not given),-7.41%,-2.7%,4.81%,-1.13%,-3.52%,0%,3.3%,5.53%,-7.92%,6.1%,0.75%
Cc1ccccc1C1(CNC(=O)NCCc2nnc3n2CCC3)CC1,-1.76%,-5.26%,-101%,5.17%,-3.41%,-2.37%,7.19%,-19.3%,0%,-2.6%,-0.461%
CC(=O)N1CCn2cc(CNC(=O)c3cccn3C)nc2C1,-2.25%,13.3%,8.17%,-3.72%,-5.32%,0.233%,2.2%,5.97%,3.19%,14.1%,-2.9%
NC(=O)COc1cccc(C(=O)N2CCCC(n3ccnc3)C2)c1 (stereo not given),-0.383%,0%,-5.3%,11.8%,6.41%,0.554%,-4.67%,-2.06%,1.98%,11%,2.43%
c1cncc(COCc2nnc3n2CCN(Cc2ccoc2)C3)c1,-1.23%,18.2%,3.03%,9.78%,5.21%,-8.28%,21%,8.47%,6.45%,16.1%,0.555%
COCCCC1(CO)CCCN(CCS(C)(=O)=O)C1 (stereo not given),-1.54%,0%,3.61%,-1.71%,0%,1.36%,2.13%,-0.331%,2.15%,5%,2.4%
CCCS(=O)(=O)N1CCO[C@H]2[C@H](OCc3ccccn3)CC[C@@H]21,-9.04%,8.11%,-5.79%,-1.28%,-0.977%,5%,10.1%,5.42%,10.9%,15.8%,-2.32%
Fc1cccc(N2CCCC3(C2)CN(c2ncccn2)CCO3)c1 (stereo not given),-0.397%,13%,2.68%,-5.04%,-2.66%,3.23%,9.4%,23.1%,7.41%,14.1%,-4.87%
CC(C)c1nnc2n1CCN(CC(=O)Nc1sccc1C#N)C2,-8.13%,7.89%,-4.21%,-3.31%,-3.83%,1.08%,-3.13%,-0.485%,-2.46%,-6.17%,3.89%
c1cnnc(N2CCCC2CNCc2cnc(N3CCCC3)nc2)c1 (stereo not given),0.488%,-1.27%,13.5%,6.03%,1.33%,2.8%,4.8%,16.1%,5.21%,0%,-7.82%
Cc1cnn(C2CCCN(C(=O)c3ccn(C)c(=O)c3)C2)c1 (stereo not given),-0.722%,7.79%,-5.73%,-4%,1.08%,5.68%,-3.15%,20.6%,3.81%,11.8%,-14.6%
CCO[C@@H]1CO[C@@]2(CCCN(C(=O)c3ccc(OC)c(F)c3)C2)C1,-3.5%,10.4%,6.36%,-0.114%,-3.06%,11%,16.5%,6.86%,11.6%,8.97%,-7.2%
COc1ccccc1CC(=O)N1CCCC(n2nc(C)cc2C)C1 (stereo not given),4.86%,0%,2.98%,-5.42%,-1.23%,5.32%,1.06%,2.12%,-0.493%,-3.8%,-0.887%
O=C(NCc1cccnc1)C1CC(=O)N(CC2CC2)C1 (stereo not given),-5.33%,15.6%,-0.688%,-14.6%,6.37%,-1.05%,17.7%,4.16%,4.76%,21.2%,-21.7%
CN(C)C(=O)[C@H]1C[C@@H]2CCN(C3CCOCC3)C[C@H]2O1,-0.651%,2.67%,-1.32%,-3.17%,4.44%,-50.7%,-1.03%,-1.34%,-1.04%,-5%,-4.08%
Cc1ccc(S(=O)(=O)NCCNC(=O)c2ccoc2)cc1F,-4.47%,13.3%,4.57%,12.1%,5.75%,5.21%,15.5%,16.4%,3.83%,13.6%,86.1%
CC(=O)N1CCCCC1c1cc(CO)[nH]n1 (stereo not given),-1.55%,1.35%,7%,5.31%,1.78%,2.09%,12.3%,10.5%,3.23%,6.49%,9.52%
CC(NC(=O)N(C)Cc1ccsc1)c1ccc2c(c1)OCO2 (stereo not given),-2.79%,10.5%,5%,4.83%,9.59%,-4.21%,11%,1.31%,4.41%,19.5%,-8.55%
COCCN1CC[C@@H](O)[C@@H]1Cc1ccccc1,1.28%,6.67%,2.24%,0.614%,-10.4%,-8.63%,10.7%,-7.47%,2.12%,0%,-7.73%
CC(=O)N(Cc1noc(C2CC2)n1)C1CCN(Cc2nccn2C)C1 (stereo not given),-1.42%,16.2%,-8.4%,-4.39%,-6.22%,-4.25%,11.1%,11.5%,3.96%,18.3%,-5.65%
